Measurements as given in the supplement of paper PMC11219838.

Experiments:
Details in all cases: 60 µM; 5 days; temperature: 20 °C
Meloidogyne hapla J2 = test: proportion of mobile M. hapla J2 relative to DMSO control (fraction of DMSO control); higher = more viable, less nematicidal, active = 0.7 or less
Procedure, shortened: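 Two biological replicates were run and averaged, each on 96-well plates in which about 25 M. hapla J2 sat in distilled water per well. Compound was pinned in to give 60 µM final and 0.6% v/v DMSO, and the sealed plates were shaken at 200 rpm and 20 °C for 5 days before 2 µL 1 M NaOH was added. Mobility was scored microscopically and divided by the mean from the plate's DMSO-only wells, of which there were eight.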

[1] = tested on: Caenorhabditis elegans dauer (daf-2(e1370)); test: proportion of mobile C. elegans dauer larvae relative to DMSO control (fraction of DMSO control); higher = more viable, less nematicidal, active = 0.63 or less; extreme values may be limits of the assay
Procedure, shortened: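 Synchronized C. elegans larvae were kept for 48 h at 25 °C on MYOB plates seeded with E. coli OP50 to induce dauer formation, and roughly 20 dauers were transferred into each well of a 96-well plate containing liquid NGM. Compound was pinned in to a final concentration of 60 µM with 0.6% v/v DMSO, and the sealed plates were shaken at 200 rpm for 5 days at 20 °C. The fraction of mobile worms was scored under a dissection microscope against DMSO-only wells and averaged across two biological replicates.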

Ditylenchus dipsaci = test: proportion of mobile D. dipsaci (mixed stage) relative to DMSO control (fraction of DMSO control); higher = more viable, less nematicidal, active = 0.86 or less; extreme values may be limits of the assay
Procedure, shortened: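 The worms, D. dipsaci raised on pea plants in Gamborg B-5 agar, were recovered through a filter funnel into water. Each well of a 96-well plate then held about 20 of them in distilled water plus pinned compound at 60 µM final (0.6% v/v DMSO), and the sealed plates were shaken at 200 rpm at 20 °C for 5 days. Following addition of 2 µL 1 M NaOH, mobile worms were counted by microscopy, and mobility was expressed against DMSO controls as the average of two biological replicates.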

Fc1cccc(Cl)c1CSc1nnc(-c2ccccc2Cl)o1
inactive: proportion of mobile M. hapla J2 (Meloidogyne hapla J2) 0.988 | proportion of mobile C. elegans dauer larvae [1] 1 | proportion of mobile D. dipsaci (Ditylenchus dipsaci) 1

COc1nc(-c2ccccc2)ccc1-c1noc(-c2ccccc2Cl)n1
inactive: proportion of mobile M. hapla J2 (Meloidogyne hapla J2) 0.989 | proportion of mobile C. elegans dauer larvae [1] 1 | proportion of mobile D. dipsaci (Ditylenchus dipsaci) 1

COc1ccccc1-c1noc(-c2ccccc2)n1
inactive: proportion of mobile M. hapla J2 (Meloidogyne hapla J2) 1.04 | proportion of mobile C. elegans dauer larvae [1] 1 | proportion of mobile D. dipsaci (Ditylenchus dipsaci) 1

Cc1cc(OCc2nc(-c3ccncc3)no2)cc(C)c1Cl
inactive: proportion of mobile M. hapla J2 (Meloidogyne hapla J2) 0.78 | proportion of mobile C. elegans dauer larvae [1] 1 | proportion of mobile D. dipsaci (Ditylenchus dipsaci) 1

N#Cc1cccc(CSc2nnc(-c3ccncc3)o2)c1
inactive: proportion of mobile M. hapla J2 (Meloidogyne hapla J2) 0.745 | proportion of mobile C. elegans dauer larvae [1] 1 | proportion of mobile D. dipsaci (Ditylenchus dipsaci) 1

Cc1cc(C)c(OCc2nc(-c3ccncc3)no2)c(C)c1
inactive: proportion of mobile M. hapla J2 (Meloidogyne hapla J2) 0.938 | proportion of mobile C. elegans dauer larvae [1] 1 | proportion of mobile D. dipsaci (Ditylenchus dipsaci) 1

O=C(CSc1nnc(-c2cccc(Br)c2)o1)Nc1ccccn1
inactive: proportion of mobile M. hapla J2 (Meloidogyne hapla J2) 0.951 | proportion of mobile C. elegans dauer larvae [1] 1 | proportion of mobile D. dipsaci (Ditylenchus dipsaci) 1

COc1ccc(-c2nnc(SCc3ccc(Cl)cc3Cl)o2)cc1
inactive: proportion of mobile M. hapla J2 (Meloidogyne hapla J2) 1.04 | proportion of mobile C. elegans dauer larvae [1] 1 | proportion of mobile D. dipsaci (Ditylenchus dipsaci) 1

Clc1ccc(-c2nc(-c3ccncc3)no2)cc1
inactive: proportion of mobile M. hapla J2 (Meloidogyne hapla J2) 1.03 | proportion of mobile C. elegans dauer larvae [1] 1 | proportion of mobile D. dipsaci (Ditylenchus dipsaci) 1

Cc1ccc(-c2noc(COc3cc(C)ccc3C)n2)cc1
inactive: proportion of mobile M. hapla J2 (Meloidogyne hapla J2) 0.994 | proportion of mobile C. elegans dauer larvae [1] 1 | proportion of mobile D. dipsaci (Ditylenchus dipsaci) 1

COc1ccc(-c2noc(-c3cccc(C)c3)n2)cc1
inactive: proportion of mobile M. hapla J2 (Meloidogyne hapla J2) 1.08 | proportion of mobile C. elegans dauer larvae [1] 0.889 | proportion of mobile D. dipsaci (Ditylenchus dipsaci) 1

Clc1cc(Br)ccc1OCc1nc(-c2cccnc2)no1
inactive: proportion of mobile M. hapla J2 (Meloidogyne hapla J2) 1.04 | proportion of mobile C. elegans dauer larvae [1] 1 | proportion of mobile D. dipsaci (Ditylenchus dipsaci) 1

Cc1cc(C)c(NC(=O)CSc2nnc(-c3ccc(Br)cc3)o2)c(C)c1
inactive: proportion of mobile M. hapla J2 (Meloidogyne hapla J2) 1 | proportion of mobile C. elegans dauer larvae [1] 1 | proportion of mobile D. dipsaci (Ditylenchus dipsaci) 1
